Data taken from PubChem BioAssay (NCATS).
Records with an inconclusive call do not appear. Values without a mark were called inactive. Activity calls are given as the source filed them. Calls follow the shape of the dose curve; as a rule, active = well fitted inhibition curve with a large enough effect; inconclusive = small, poorly fitted or top-dose-only effect; inactive = flat fitted curve, though single readings scatter.

These molecules were tested on HEK293 (assay: Cytotoxic Profiling of Annotated Libraries Using Quantitative High-Throughput Screening (AID 1296008; also: nearly all actives have a fitted effect of over 60% in size)). Conditions: Five cell lines viability, CellTiter-Glo ATP luminescence, 48-72 h; max response: active compounds read low.
Summary of the method: (§1)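 Cytotoxicity was measured as CellTiter-Glo ATP luminescence, read after 10 min at room temperature. Compound treatment of the cells lasted 48 or 72 hr at 37 degrees Celsius in a qHTS format.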
% is scaled to controls: 0 for no effect and ±100 for the full control effect; potency is read from the fitted curve at half-maximal effect.

| Compound | Potency | max response |
| --- | --- | --- |
| N#Cc1ccc(-c2cnc3[nH]cc(NC(=O)c4cccnc4)c3c2)cc1 | 8200 nM (active) | – |
| CC1(C)CC(=O)C2=C(C1)NC(=S)NC2c1cccc(O)c1 (stereo not given) | 1160 nM (active) | – |
| CC(O)c1cc(C(=O)N[C@@H](C)Cn2ccc(-c3ccc(C#N)c(Cl)c3)n2)n[nH]1 (stereo not given in full) | 18400 nM (active) | – |
| CCCN1CCC(c2cccc(S(C)(=O)=O)c2)CC1 | – | -1.41% |
| C=CC(=O)Nc1cccc(CN2C(=O)N(c3c(Cl)c(OC)cc(OC)c3Cl)Cc3cnc(NCCCCN(CC)CC)nc32)c1 | 16400 nM (active) | – |
| COc1cc2c(NC3CCN(CC4CCCCC4)CC3)nc(N3CCCN(C(C)C)CC3)nc2cc1OCCCN1CCCCC1 | 3260 nM (active) | – |
| C[C@@H]1O[C@@H](O[C@H]2[C@H](O[C@H]3CC[C@@]4(C)C(CC[C@]5(C)C4C=C[C@]46OC[C@@]7(CCC(C)(C)C[C@H]74)[C@@H](O)C[C@]65C)[C@]3(C)CO)O[C@H](CO)[C@@H](O)[C@@H]2O[C@@H]2O[C@H](CO)[C@@H](O[C@@H]3O[C@@H](C)[C@H](O)[C@@H](O)[C@H]3O)[C@H](O)[C@H]2O)[C@H](O)[C@H](O)[C@H]1O (stereo not given in full) | 3900 nM (active) | – |
| CCC(C)C(=O)OC1CC(O)C23C4OCC5(C(O)CC2C1(C)C(O)O4)C3C(=O)CC1(C)C(c2ccoc2)CC2OC215 (stereo not given) | 2520 nM (active) | – |

The molecules below were run on KB-3-1 in the same assay as above. Conditions: Five cell lines viability, CellTiter-Glo ATP luminescence, 48-72 h; max response: active compounds read low.
Summary of the method: as §1

| Compound | outcome | max response | Potency |
| --- | --- | --- | --- |
| O=c1[nH]ccc2cc(OC3CCNCC3)ccc12 | inactive | – | – |
| C=C1C(=O)O[C@@H]2[C@H]1CCC(C)=C1CCC(=O)O[C@]12C | – | -23.5% | – |
| Cc1cnc(Nc2ccc(F)cc2Cl)nc1-c1c[nH]c(C(=O)NC(CO)c2cccc(Cl)c2)c1 (stereo not given) | – | -9.44% | – |
| O=C1NC(=O)C(c2cn3c4c(cccc24)CCC3)C1c1c[nH]c2ccccc12 (stereo not given) | – | – | 1300 nM (active) |
| Cc1ccc(C(=O)N(CCCN)C(c2nc3cc(Cl)ccc3c(=O)n2Cc2ccccc2)C(C)C)cc1 (stereo not given) | – | – | 8.2 nM (active) |
| COC(=O)N[C@@H](C)CNc1nccc(-c2cn(C(C)C)nc2-c2cc(Cl)cc(NS(C)(=O)=O)c2F)n1 | – | -3.34% | – |
| O=C(c1ccccc1)c1ccc2nc(NC(=O)c3csc(C4CCN(c5ncnc6ccsc56)CC4)n3)[nH]c2c1 | – | – | 8200 nM (active) |
| CNC12CC3C[C@@](C)(C1)C[C@](C)(C3)C2 | inactive | – | – |
| O=C(Nc1ccc(Cl)cc1F)c1ccccc1O | – | – | 13000 nM (active) |
| Nc1nc(Nc2ccc(S(N)(=O)=O)cc2)n(C(=S)Nc2c(F)cccc2F)n1 | – | – | 1300 nM (active) |
| CNC(=O)c1ccccc1Nc1cc(Nc2ccc(N3CCOCC3)cc2OC)ncc1C(F)(F)F | – | -12.1% | – |
| COC(=O)C1(C)c2[nH]c3ccccc3c2CCN1C(=O)CCl (stereo not given) | – | – | 20600 nM (active) |
| CCN(CC)c1ccc2c(O)c(C=Nc3ccc(CC(=O)O)c(-c4c5c(nc6ccccc46)CCC(C(=O)NN)C5)c3)c(=O)oc2c1 (stereo not given) | – | – | 5800 nM (active) |
| Cc1ccc(NC(=O)c2ccc(CN3CC[C@H](N(C)C)C3)c(C(F)(F)F)c2)cc1Nc1nccc(-c2cncnc2)n1 | – | -1.65% | – |
| CC1(C)CCC[C@]2(C)[C@H]3CC(=O)O[C@]3(C)CC[C@@H]12 | – | -11% | – |
| COc1cc2ncnc(N3CCC(Oc4cnc5ccccc5n4)C3)c2cc1OC (stereo not given) | – | – | 1030 nM (active) |
| C/C=C/c1ccc(O[C@@H]2O[C@H](CO)[C@@H](O)[C@H](O)[C@H]2O)c(OC)c1 | – | -6.82% | – |
| O=C(c1cccc(Cl)c1F)N1CCN(Cc2cccc(Nc3nccs3)n2)CC1 | – | – | 1160 nM (active) |
| COc1ccc(Oc2cc(C)c(-c3csc(NC(=O)c4ccncc4)n3)c(C)c2)cc1 | – | – | 146 nM (active) |
| COc1ccc(CC2C(=O)NC(C)C(=O)N(C)C3Cc4ccc(cc4)Oc4cc(ccc4OC4OC(CO)C(O)C(O)C4O)CC(C(=O)NC(C)C(=O)NC(C)C(=O)N2C)N(C)C3=O)cc1 (stereo not given) | – | – | 138 nM (active) |
| CC1(C)CC[C@]23CO[C@@]4(CCC5[C@@]6(C)CC[C@H](O[C@@H]7OC[C@H](O[C@@H]8O[C@H](CO)[C@@H](O)[C@H](O)[C@H]8O)[C@H](O)[C@H]7O[C@@H]7O[C@H](CO)[C@@H](O[C@@H]8O[C@H](CO)[C@@H](O)[C@H](O)[C@H]8O)[C@H](O)[C@H]7O)[C@@](C)(CO)C6CC[C@@]5(C)[C@]4(C)C[C@H]2OC2OCC(O)C(O)C2O)C3C1 (stereo not given in full) | – | -11.5% | – |
| CC(C)(C)c1cc(Br)cc([C@H](CC(=O)O)NC(=O)CNC(=O)c2cc(O)cc(NC3=NCC(O)CN3)c2)c1 (stereo not given in full) | – | 3.01% | – |
